Shown are actives, neighbours in structure and some others; about 4.7% of the full set was active somewhere.
TRHR agonist: agonists of human TRH receptor; activation, % at 2 µM; TRHR cells, calcium flux fluo-8, FDSS agonist mode; hit rate 0.18% among 360,000
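TRHR-expressing cells loaded with fluo-8 calcium dye; 23 nL library compound pin-transferred, kinetic FDSS fluorescence (Ex 480/Em 530) recorded about 180 s for agonist-induced calcium release, before a 10 nM TRH EC20 addition for potentiator mode.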
TRHR enhancer: allosteric enhancers of human TRH receptor; enhancement, % at 2 µM; hit rate 0.66% among 360,000; TRHR cells, fluo-8 calcium fluorescence, EC20 TRH enhancement; P34981; AID 493056; in the data active = enhancement above about 30%
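Enhancer read-out: after compound pinning and an initial kinetic agonist-mode read, an EC20 of TRH (10 nM final) was injected and fluo-8 calcium signal (Ex 480/Em 530) followed at 1 s/cycle for 100 cycles in TRHR-expressing cells.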
D1 agonist: human D1 receptor agonism; activation, % at 2 µM; hit rate 1% among 360,000; P21728; HEK293 T-REx D1 cells, calcium flux, agonist mode; AID 504660
Target sequence (P21728 whole entry, looked up): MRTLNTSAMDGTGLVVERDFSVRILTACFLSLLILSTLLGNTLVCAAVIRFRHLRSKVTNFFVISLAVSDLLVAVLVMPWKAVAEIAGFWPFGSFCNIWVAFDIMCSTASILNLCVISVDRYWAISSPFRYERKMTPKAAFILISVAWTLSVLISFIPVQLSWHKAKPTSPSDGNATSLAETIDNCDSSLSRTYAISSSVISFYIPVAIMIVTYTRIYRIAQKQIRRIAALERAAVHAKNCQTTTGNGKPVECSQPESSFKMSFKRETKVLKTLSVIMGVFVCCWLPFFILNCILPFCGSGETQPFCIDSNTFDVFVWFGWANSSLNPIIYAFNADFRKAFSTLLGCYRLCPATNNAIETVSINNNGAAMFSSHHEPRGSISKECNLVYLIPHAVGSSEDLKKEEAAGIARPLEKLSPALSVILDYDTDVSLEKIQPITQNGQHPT
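Inducible HEK293 T-REx D1 cells, force-coupled to calcium signalling, were plated at 4000 cells/well with tetracycline and held overnight at 30 C. After no-wash calcium dye loading, compound-evoked calcium rise over 180 s flagged agonists.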
D1 antagonist: human D1 dopamine receptor antagonism; activity change, negative = inhibition, % at 10 µM; hit rate 3.2% among 360,000; P21728; AID 504652; HEK293 TREx D1 cells, calcium flux, dopamine EC80; stronger effect = lower value; in the data active = activity change below about -30%
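Inducible Hek293 Trex D1 cells (tetracycline, overnight, 30 C). Calcium dye 30–90 min RT. Antagonist mode: EC80 dopamine added after 180 s compound read.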
D1 potentiator: human D1 dopamine receptor positive modulation. P21728. hit rate 0.036% among 360,000. AID 504651. potentiation, % at 10 µM. HEK293 TREx D1 cells, calcium flux, dopamine EC20 potentiation; in the data active = potentiation above about 30%
A number is an active result; i = inactive; nt = no result shown. Cut-off read from the data, not from the text of the source, unless noted: active = activation above about 30%; inactive = the rest.

SMILES	TRHR agonist	TRHR enhancer	D1 agonist	D1 antagonist	D1 potentiator
COc1ccccc1N1CCN(C(=O)c2cc(-c3ccc(C)cc3)on2)CC1	i	i	i	-45	i
C=CCNc1sc(C(=O)c2ccc(C)cc2)c(N)c1C#N	i	i	i	i	i
O=C(NCCCc1ccccc1)C1CCC(=O)N(Cc2ccc(Cl)cc2)C1 (stereo not given)	i	i	i	-41	i
N#Cc1ccc(OCC(=O)NCC2(N3CCCCC3)CCCCC2)cc1	i	i	i	i	i
CCOc1ccccc1Nc1sc(C(=O)c2ccccc2)c(N)c1S(=O)(=O)c1ccc(C)cc1	i	i	i	i	i
COc1ccc(S(=O)(=O)Nc2ccc3c(c2)OCCO3)cc1Cl	i	i	i	-32.0	i
O=C(NCc1ccco1)C1CCN(C(=O)c2cc3sccc3n2Cc2ccc(F)cc2)CC1	i	i	i	-32	i
COc1ccc(S(=O)(=O)NCc2ccc3c(c2)OCO3)cc1OC	i	i	i	-55	i
O=C(Nc1nc(-c2ccccc2)nc2ccccc12)c1ccc(F)cc1	i	i	i	-58	i
Cc1cccc(NC(=O)C2CCC(CNS(=O)(=O)c3ccc4c(c3)CCCC(=O)N4)CC2)c1C (stereo not given)	i	i	i	i	i
CN(C(=O)COC(=O)c1cccc(F)c1)c1ccccc1	i	i	i	i	i
Nc1nc(Nc2cccc(Cl)c2)sc1C(=O)c1ccc(F)cc1	i	i	i	-37	i
Cc1nc2ccccc2n1CC(O)COc1ccccc1Cl (stereo not given)	i	i	i	-46	i
O=C(Cn1c(S(=O)(=O)Cc2ccccc2)nc2ccccc21)N1CCCCC1	i	i	i	-35	nt
O=C(Nc1ccncc1)Nc1cccc(Cl)c1	i	i	i	i	i
CC(C#N)N1CCN(S(=O)(=O)c2ccc3c(c2)CCC3)CC1 (stereo not given)	i	i	i	i	i
O=C(O)C(c1ccccc1)N1C(=O)/C(=C\c2ccc(-c3ccccc3Cl)o2)SC1=S (stereo not given)	i	i	i	i	i
CCOC(=O)c1cc(-c2ccccc2)n(CCCC(=O)Nc2cccc(C)c2C)c1C	i	i	i	i	i
COC(=O)c1ccc(OS(=O)(=O)c2ccc(NC(C)=O)cc2)cc1	i	i	i	-35	i
CN1/C(=C/C=N/NC(=O)c2ccc([N+](=O)[O-])cc2)C(C)(C)c2ccccc21	i	i	i	i	i
O=C1c2cccc3c(O)ccc(c23)C(=O)N1Cc1ccccc1	154.0	40.0	365.6	i	i
CCOc1ccc(Nc2sc(C(=O)c3ccc(F)cc3)c(N)c2S(=O)(=O)c2ccc(C)cc2)cc1	i	i	48.1	-40.6	i
O=C(CCc1nc(-c2ccccc2)no1)NC1CCCCCC1	i	i	i	i	i
Cc1ccc(CNC(C)c2ccccc2)s1 (stereo not given)	i	i	i	i	i
O=C1[C@@H]2Cc3c([nH]c4ccccc34)CN2C(=O)CN1CCCCCO	i	i	i	i	i
SMILES	TRHR agonist	TRHR enhancer	D1 agonist	D1 antagonist	D1 potentiator
O=C(C1=NN(c2ccccc2)C2C(=O)N(c3ccc(Cl)cc3)C(=O)C12)c1ccccc1 (stereo not given)	i	i	192	i	i
CC1CCc2c(sc3nc(C(C)(C)C)nc(N4CCN(C(=O)CCl)CC4)c23)C1 (stereo not given)	i	i	i	i	i
CCOC(=O)c1c(S(=O)(=O)N2CCC(C(=O)NCc3cccc(OC)c3)CC2)c(C)n(C)c1C	i	i	i	i	i
O=C(CCCCCN1C(=O)c2cccc3cccc(c23)C1=O)NC1CCS(=O)(=O)C1 (stereo not given)	i	i	i	-31.1	i
Cc1ccc2cc(CCNC(=O)c3cccs3)c(=O)[nH]c2c1C	i	i	i	-30.6	i
O/N=C(\Cc1cscn1)c1ccc(O)cc1O	i	i	i	i	i
O=C(Cn1nnc(-c2ccc(Cl)cc2)n1)NC1CC2CCC1C2 (stereo not given)	i	i	i	-33.5	i
COc1ccc(N2CC(C(=O)Nc3ccccc3C(=O)NC3CC3)CC2=O)cc1 (stereo not given)	i	i	i	i	i
COC(=O)c1ccc(NC(=O)C2CCCN(S(C)(=O)=O)C2)cc1 (stereo not given)	i	i	i	-33	i
Cc1ccc(NC(=S)N/N=C/c2ccc([N+](=O)[O-])s2)cc1	i	i	31.3	i	i
COc1ccc(NC(=S)NC2CC3CCCC(C2)N3C2CC2)cc1 (stereo not given)	i	i	i	-38	i
